Data on 8 sequences can be found in article PMC7862700, “An all-to-all approach to the identification of sequence-specific readers for epigenetic DNA modifications on cytosine”.

Holding throughout (test): DAPPL (digital affinity profiling via proximity ligation, sequencing); 10 mM Tris-HCl pH 7.5, 50 mM NaCl, 1 mM DTT, 4% glycerol, room temperature, 30 min; GST-TFs on glutathione beads, 16-mer random dsDNA library, 0.1% formaldehyde crosslink after washing; high values mean tight binding
What all share (details): protein: recombinant; tags: N-terminal GST; dsDNA, one strand shown

One test concerns the target T1, ERF (Homo sapiens, UniProt P50548 1-548).
T1 sequence: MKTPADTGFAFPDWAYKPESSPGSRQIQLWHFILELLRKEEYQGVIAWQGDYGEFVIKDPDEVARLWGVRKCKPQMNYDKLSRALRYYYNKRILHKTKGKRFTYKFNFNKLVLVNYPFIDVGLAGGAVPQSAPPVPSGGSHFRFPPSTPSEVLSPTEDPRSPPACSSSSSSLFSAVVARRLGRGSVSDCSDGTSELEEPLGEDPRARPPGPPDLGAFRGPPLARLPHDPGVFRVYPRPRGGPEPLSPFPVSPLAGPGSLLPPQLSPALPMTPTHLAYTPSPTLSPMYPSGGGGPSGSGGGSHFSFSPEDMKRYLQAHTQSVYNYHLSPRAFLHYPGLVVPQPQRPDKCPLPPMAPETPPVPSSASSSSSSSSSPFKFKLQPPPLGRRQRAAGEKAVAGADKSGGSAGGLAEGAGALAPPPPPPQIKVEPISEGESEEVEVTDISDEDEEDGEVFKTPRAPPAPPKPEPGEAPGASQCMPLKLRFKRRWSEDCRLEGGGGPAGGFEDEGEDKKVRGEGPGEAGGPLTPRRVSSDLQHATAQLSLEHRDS
In outline:
(§1)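 Pools were built from human transcription factors expressed in yeast as GST fusions, captured on glutathione beads and DNA-barcoded, along with a tag-only sample. Incubation with 200 nmole of a 16-mer random double-stranded DNA library lasted 30 min at room temperature in Tris/NaCl/DTT/glycerol buffer, and was followed by washing, 0.1% formaldehyde crosslinking, proximity ligation, PCR amplification and Illumina NextSeq500 sequencing. Binding signal is the quotient of each hexamer's read frequency for a factor and its frequency for the tag-only sample.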

The target of a further test is T2, ETV3L (Homo sapiens, UniProt Q6ZN32 1-361).
T2 sequence: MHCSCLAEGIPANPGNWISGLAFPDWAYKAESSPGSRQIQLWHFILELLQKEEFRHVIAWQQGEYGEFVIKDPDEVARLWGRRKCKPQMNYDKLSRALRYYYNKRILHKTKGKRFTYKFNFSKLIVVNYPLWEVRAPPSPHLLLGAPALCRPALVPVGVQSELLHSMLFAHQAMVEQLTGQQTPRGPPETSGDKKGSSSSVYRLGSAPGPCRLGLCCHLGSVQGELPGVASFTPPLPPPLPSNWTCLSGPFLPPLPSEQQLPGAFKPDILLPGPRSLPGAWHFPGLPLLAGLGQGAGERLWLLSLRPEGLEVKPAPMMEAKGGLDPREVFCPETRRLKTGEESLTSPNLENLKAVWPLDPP
The method, boiled down:
as §1

The next test concerns the target T3, ETS2 (Homo sapiens, UniProt P15036 1-469).
T3 sequence: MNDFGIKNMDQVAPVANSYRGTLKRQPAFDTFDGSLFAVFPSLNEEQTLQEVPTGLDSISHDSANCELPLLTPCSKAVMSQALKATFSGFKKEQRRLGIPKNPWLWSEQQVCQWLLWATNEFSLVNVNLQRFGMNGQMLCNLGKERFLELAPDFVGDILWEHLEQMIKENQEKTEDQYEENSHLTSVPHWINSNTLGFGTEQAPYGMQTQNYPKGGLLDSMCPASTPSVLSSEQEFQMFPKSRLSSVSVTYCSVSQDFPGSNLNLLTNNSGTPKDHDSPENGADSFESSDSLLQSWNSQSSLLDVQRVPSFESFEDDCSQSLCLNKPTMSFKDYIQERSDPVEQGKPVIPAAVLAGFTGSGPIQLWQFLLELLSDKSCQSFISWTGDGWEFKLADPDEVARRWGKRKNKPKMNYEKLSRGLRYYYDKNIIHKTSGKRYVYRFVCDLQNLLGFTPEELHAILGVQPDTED
The method, boiled down: as §1

The target in the next test is T4, SPDEF (Homo sapiens, UniProt O95238 1-335).
T4 sequence: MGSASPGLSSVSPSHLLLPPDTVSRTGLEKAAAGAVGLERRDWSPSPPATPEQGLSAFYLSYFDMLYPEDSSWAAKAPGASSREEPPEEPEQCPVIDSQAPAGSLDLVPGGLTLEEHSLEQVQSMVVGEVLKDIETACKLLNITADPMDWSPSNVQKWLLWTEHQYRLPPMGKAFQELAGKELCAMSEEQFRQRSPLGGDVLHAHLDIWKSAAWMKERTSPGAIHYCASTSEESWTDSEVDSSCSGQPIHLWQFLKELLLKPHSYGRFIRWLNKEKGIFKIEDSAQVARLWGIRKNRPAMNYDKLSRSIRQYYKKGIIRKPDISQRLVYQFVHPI
In outline:
as §1

The next test concerns the target T5, ETV7 (Homo sapiens, UniProt Q9Y603 1-341).
T5 sequence: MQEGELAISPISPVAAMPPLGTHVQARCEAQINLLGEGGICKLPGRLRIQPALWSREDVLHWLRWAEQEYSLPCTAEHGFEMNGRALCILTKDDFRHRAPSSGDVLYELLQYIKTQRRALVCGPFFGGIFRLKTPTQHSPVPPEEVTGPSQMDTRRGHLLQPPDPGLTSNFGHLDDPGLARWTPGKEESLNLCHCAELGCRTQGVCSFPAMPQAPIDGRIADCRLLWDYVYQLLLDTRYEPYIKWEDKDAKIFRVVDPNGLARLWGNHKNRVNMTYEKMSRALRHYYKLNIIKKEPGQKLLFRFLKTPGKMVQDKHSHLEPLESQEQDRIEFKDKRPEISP
In outline: as §1

The target of the next test is T6, ELF5 (Homo sapiens, UniProt Q9UKW6-2 1-255).
T6 sequence: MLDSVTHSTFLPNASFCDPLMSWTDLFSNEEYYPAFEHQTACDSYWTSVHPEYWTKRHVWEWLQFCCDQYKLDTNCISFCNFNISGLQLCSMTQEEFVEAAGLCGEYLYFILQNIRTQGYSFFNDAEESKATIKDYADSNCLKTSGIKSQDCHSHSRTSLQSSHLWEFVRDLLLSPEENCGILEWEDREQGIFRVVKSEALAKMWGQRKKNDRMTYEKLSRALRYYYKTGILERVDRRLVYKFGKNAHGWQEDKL
The method, boiled down: as §1

A further test addresses T7, ETV3 (Homo sapiens, UniProt P41162-2 1-143).
T7 sequence: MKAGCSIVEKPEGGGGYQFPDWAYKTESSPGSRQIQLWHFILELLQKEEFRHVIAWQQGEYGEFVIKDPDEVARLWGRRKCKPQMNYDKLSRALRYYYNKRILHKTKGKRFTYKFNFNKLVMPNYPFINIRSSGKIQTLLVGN
The method, boiled down: as §1

Another test deals with ETV6 (Homo sapiens, UniProt P41212 1-452). In outline:
as §1

ETV6, sequence (P41212 whole entry): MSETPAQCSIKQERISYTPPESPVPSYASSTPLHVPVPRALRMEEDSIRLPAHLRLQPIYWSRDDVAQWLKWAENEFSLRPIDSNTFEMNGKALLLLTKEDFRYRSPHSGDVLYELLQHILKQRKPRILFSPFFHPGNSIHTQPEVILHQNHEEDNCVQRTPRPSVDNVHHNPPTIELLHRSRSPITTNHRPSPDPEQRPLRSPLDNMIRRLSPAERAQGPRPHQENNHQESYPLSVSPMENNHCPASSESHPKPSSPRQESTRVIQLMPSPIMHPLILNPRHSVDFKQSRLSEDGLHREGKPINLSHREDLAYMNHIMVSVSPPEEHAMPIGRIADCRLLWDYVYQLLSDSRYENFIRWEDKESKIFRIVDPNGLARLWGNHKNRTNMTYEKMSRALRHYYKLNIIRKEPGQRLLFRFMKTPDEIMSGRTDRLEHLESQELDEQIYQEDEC

With CCTCGC, the binding signal with ERF was 1.31 fold enrichment (6-mer frequency, TF over GST control); with ETV3L, 1.53 fold enrichment (6-mer frequency, TF over GST control); with ETS2, 1.41 fold enrichment (6-mer frequency, TF over GST control); in the test with SPDEF, 1.42 fold enrichment (6-mer frequency, TF over GST control); with ETV7 it was 1.48 fold enrichment (6-mer frequency, TF over GST control); in the test with ELF5, 1.41 fold enrichment (6-mer frequency, TF over GST control). Besides, the binding signal in the test with ETV3 was 1.45 fold enrichment (6-mer frequency, TF over GST control); with ETV6, 1.25 fold enrichment (6-mer frequency, TF over GST control).

CTGCAC: the binding signal was 1.11 fold enrichment (6-mer frequency, TF over GST control) with ERF; 1.16 fold enrichment (6-mer frequency, TF over GST control) with ETV3L; 1.12 fold enrichment (6-mer frequency, TF over GST control) with ETS2; 1.17 fold enrichment (6-mer frequency, TF over GST control) with SPDEF; 1.05 fold enrichment (6-mer frequency, TF over GST control) in the test with ETV7; 1.1 fold enrichment (6-mer frequency, TF over GST control) with ELF5. The binding signal with ETV3 was 1.23 fold enrichment (6-mer frequency, TF over GST control); in the test with ETV6 it was 1.24 fold enrichment (6-mer frequency, TF over GST control).

In the case of TCTCAA, the binding signal is 1.22 fold enrichment (6-mer frequency, TF over GST control) with ERF; 1.28 fold enrichment (6-mer frequency, TF over GST control) in the test with ETV3L; 1.25 fold enrichment (6-mer frequency, TF over GST control) in the test with ETS2; 1.23 fold enrichment (6-mer frequency, TF over GST control) with SPDEF; 1.17 fold enrichment (6-mer frequency, TF over GST control) in the test with ETV7; 1.15 fold enrichment (6-mer frequency, TF over GST control) in the test with ELF5. Besides, the binding signal is 1.3 fold enrichment (6-mer frequency, TF over GST control) in the test with ETV3 and 1.27 fold enrichment (6-mer frequency, TF over GST control) in the test with ETV6.

Turning to TCCTGA, the binding signal in the test with ERF is 1.26 fold enrichment (6-mer frequency, TF over GST control); with ETV3L, 1.43 fold enrichment (6-mer frequency, TF over GST control); in the test with ETS2 it was 1.59 fold enrichment (6-mer frequency, TF over GST control); in the test with SPDEF, 1.69 fold enrichment (6-mer frequency, TF over GST control); with ETV7, 1.32 fold enrichment (6-mer frequency, TF over GST control); with ELF5 it was 1.92 fold enrichment (6-mer frequency, TF over GST control). For the same sequence, the binding signal was 1.71 fold enrichment (6-mer frequency, TF over GST control) with ETV3 and 1.51 fold enrichment (6-mer frequency, TF over GST control) with ETV6.

CCTCTC: the binding signal with ERF was 1.4 fold enrichment (6-mer frequency, TF over GST control); with ETV3L, 1.41 fold enrichment (6-mer frequency, TF over GST control); with ETS2 it was 1.34 fold enrichment (6-mer frequency, TF over GST control); in the test with SPDEF it was 1.39 fold enrichment (6-mer frequency, TF over GST control); in the test with ETV7, 1.44 fold enrichment (6-mer frequency, TF over GST control); in the test with ELF5, 1.41 fold enrichment (6-mer frequency, TF over GST control). The binding signal with ETV3 was 1.44 fold enrichment (6-mer frequency, TF over GST control); with ETV6, 1.5 fold enrichment (6-mer frequency, TF over GST control).

With CTGACG, the binding signal in the test with ERF is 1.17 fold enrichment (6-mer frequency, TF over GST control); with ETV3L it was 1.03 fold enrichment (6-mer frequency, TF over GST control); with ETS2 it was 1.2 fold enrichment (6-mer frequency, TF over GST control); in the test with SPDEF, 1 fold enrichment (6-mer frequency, TF over GST control); in the test with ETV7 it was 1.07 fold enrichment (6-mer frequency, TF over GST control); in the test with ELF5, 1.09 fold enrichment (6-mer frequency, TF over GST control). Besides, the binding signal in the test with ETV3 was 1.06 fold enrichment (6-mer frequency, TF over GST control); with ETV6, 1.16 fold enrichment (6-mer frequency, TF over GST control).

For TTGACC, the binding signal in the test with ERF was 1.45 fold enrichment (6-mer frequency, TF over GST control); with ETV3L, 1.46 fold enrichment (6-mer frequency, TF over GST control); in the test with ETS2 it was 1.4 fold enrichment (6-mer frequency, TF over GST control); in the test with SPDEF, 1.52 fold enrichment (6-mer frequency, TF over GST control); with ETV7, 1.35 fold enrichment (6-mer frequency, TF over GST control); with ELF5, 1.37 fold enrichment (6-mer frequency, TF over GST control). Moreover, the binding signal in the test with ETV3 is 1.44 fold enrichment (6-mer frequency, TF over GST control); in the test with ETV6, 1.41 fold enrichment (6-mer frequency, TF over GST control).

As for CGTCCG, the binding signal was 1.32 fold enrichment (6-mer frequency, TF over GST control) with ERF; 1.19 fold enrichment (6-mer frequency, TF over GST control) with ETV3L; 1.28 fold enrichment (6-mer frequency, TF over GST control) in the test with ETS2; 1.48 fold enrichment (6-mer frequency, TF over GST control) with SPDEF; 1.37 fold enrichment (6-mer frequency, TF over GST control) with ETV7; 1.44 fold enrichment (6-mer frequency, TF over GST control) in the test with ELF5. For the same sequence, the binding signal in the test with ETV3 is 1.22 fold enrichment (6-mer frequency, TF over GST control); with ETV6, 1.34 fold enrichment (6-mer frequency, TF over GST control).
